# In PubChem BioAssay:
# Values joined by “and” are separate entries in the source; they are usually repeats but may differ in a detail not shown here. Equal values may be shown once. Records with an inconclusive call do not appear. Active and inactive are the calls of the source. Unless noted, no rule for the calls is given here.
# Columns and labels:
# [1] = P. berghei load reduction in hepatocytes – cell-based, HepG2, luciferase luminescence, HepG2 viability, primary screen (AID 624349; in the data active = parasite load remaining mostly below about 12%, no sharp cut-off; inactive = mostly above about 10%;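 also: 100% = mean of DMSO negative control wells on the same plate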); conditions: P. berghei liver stage in HepG2, luciferase luminescence, concentration not given here; parasite load remaining: stronger effect = lower value; viability: measured here: HepG2 viability without parasites
# [2] = liver-stage malaria parasite load reduction – cell-based, known kinase inhibitor set, luminescence, hepatoma host viability (AID 624392); conditions: Plasmodium liver stage in hepatoma cells, luciferase luminescence, concentration not given here; liver cell % of control: measured here: host liver cell viability; parasite % of control: stronger effect = lower value;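 also: infected cells incubated roughly two days before readout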
# [3] = tested on: Hepatitis C virus NS3 helicase; test: blockers of NS3h binding to ssDNA – biochemical, fluorescence polarization, LOPAC1280 library, primary screen (AID 687035; in the data active = inhibition above about 37%); conditions: Purified HCV NS3 helicase, Cy5-dT15 ssDNA binding fluorescence polarization; stronger effect = higher value; concentration not given here
# [4] = compounds altering Cy5-DNA-NS3h complex signal – biochemical, LOPAC1280, artefact control for HCV NS3 helicase inhibitor project (AID 687037); conditions: Cy5-DNA-NS3h complex fluorescence interference counterscreen
# [5] = tested on: Aerobactin synthetase IucA (Klebsiella pneumoniae); test: inhibition of K. pneumoniae IucA enzyme – biochemical, Tocris library, absorbance (AID 1345561); conditions: purified IucA enzyme assay, absorbance (OD) read-out; stronger effect = lower value;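 tested at 8 µM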;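 also: 100% = enzyme without compound and 0% = no enzyme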
# [6] = viability loss with induced miR-34 in A549 – imaging, A549 dox-inducible miR-34, nuclei and caspase counts, primary screen (AID 1347080;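 active = compounds whose cell count with miR-34 switched on is under 0.7 times the count with it off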); conditions: A549 miR-34 inducible, Hoechst nuclei count, 48 h
# [7] = blockers of cellular phospholipid synthesis – cell-based, LOPAC library, screen 4, primary screen (AID 1347384); conditions: animal cells, phospholipid biosynthesis inhibition screen; at 10 µM
# [8] = galactose survival enhancers in mitochondrial complex I cybrids – cell-based, galactose medium, ATP luminescence, primary screen (AID 1645843;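 active = z-score of at least 1.8 in each of two replicates, scored against plate mean and spread of sample wells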;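 also: positive z means more ATP and so rescue of galactose-driven cybrid death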); conditions: complex I mutant cybrid cells, 72 h, stronger effect = higher value
# [9] = target: ATP-dependent translocase ABCB1 (Homo sapiens) (UniProt P08183); test: P-glycoprotein substrate transport blockade – cell-based (AID 377; in the data active = fluorescence slope change above about 50%); conditions: MDR1-expressing cells, fluorescent substrate accumulation slope; stronger effect = higher value; concentration not given here
# Chain of ATP-dependent translocase ABCB1 (Homo sapiens) (P08183 whole entry, looked up): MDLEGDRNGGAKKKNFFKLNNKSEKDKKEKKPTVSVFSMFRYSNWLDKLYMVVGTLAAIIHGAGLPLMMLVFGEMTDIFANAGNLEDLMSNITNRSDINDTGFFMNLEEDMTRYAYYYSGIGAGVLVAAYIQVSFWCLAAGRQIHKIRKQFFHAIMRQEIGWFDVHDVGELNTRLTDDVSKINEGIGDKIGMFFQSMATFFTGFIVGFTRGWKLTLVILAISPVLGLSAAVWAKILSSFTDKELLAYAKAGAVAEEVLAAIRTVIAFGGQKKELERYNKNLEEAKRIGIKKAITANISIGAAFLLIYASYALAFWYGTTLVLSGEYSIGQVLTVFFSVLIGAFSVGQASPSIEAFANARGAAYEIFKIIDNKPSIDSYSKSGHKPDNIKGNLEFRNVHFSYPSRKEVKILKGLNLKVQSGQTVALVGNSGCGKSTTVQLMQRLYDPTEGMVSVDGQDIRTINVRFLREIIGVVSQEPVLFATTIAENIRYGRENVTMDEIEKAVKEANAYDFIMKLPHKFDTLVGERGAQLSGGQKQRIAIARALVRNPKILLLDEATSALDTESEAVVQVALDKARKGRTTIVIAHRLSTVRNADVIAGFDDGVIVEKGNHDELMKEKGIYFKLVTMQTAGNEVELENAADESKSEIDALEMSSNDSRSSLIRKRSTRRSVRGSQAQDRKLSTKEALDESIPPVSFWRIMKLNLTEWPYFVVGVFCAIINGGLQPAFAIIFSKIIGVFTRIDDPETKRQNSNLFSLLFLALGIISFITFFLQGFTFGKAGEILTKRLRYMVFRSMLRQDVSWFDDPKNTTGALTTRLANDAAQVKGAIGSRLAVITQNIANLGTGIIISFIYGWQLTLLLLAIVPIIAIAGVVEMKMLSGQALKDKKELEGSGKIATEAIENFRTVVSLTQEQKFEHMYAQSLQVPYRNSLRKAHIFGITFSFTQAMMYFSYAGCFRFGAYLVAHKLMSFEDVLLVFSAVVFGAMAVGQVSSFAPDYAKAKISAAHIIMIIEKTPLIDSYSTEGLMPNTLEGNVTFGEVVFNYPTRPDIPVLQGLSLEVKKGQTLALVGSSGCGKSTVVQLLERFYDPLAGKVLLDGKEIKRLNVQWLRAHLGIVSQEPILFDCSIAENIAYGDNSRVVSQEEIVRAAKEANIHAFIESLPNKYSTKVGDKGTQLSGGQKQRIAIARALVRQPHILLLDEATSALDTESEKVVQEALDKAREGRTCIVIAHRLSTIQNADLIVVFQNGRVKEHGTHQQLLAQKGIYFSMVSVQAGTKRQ
# [10] = compounds altering viability of human ES cells (AID 493140); conditions: human embryonic stem cell survival screen; stronger effect = higher value;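 also: cells exposed to compounds for four days before counting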
# [11] = MELAS cybrid and Rieske KO viability enhancers – cell-based, MELAS cybrids, Rieske KO mouse fibroblasts, CellTiter-Glo, primary screen (AID 1508586;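 active = mean z-score across replicates of 1.96 or higher in either the MELAS or the Rieske mutant cell line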;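 also: z relative to plate mean and SD of compound and empty wells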); conditions: low glucose
# [12] = target: NAD(+) hydrolase SARM1 (Homo sapiens) (UniProt Q6SZW1); test: blocking NAD cleavage by SARM1 SAM-TIR – cell lysate, NAD-Glo luminescence (AID 1508614;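 active = compound whose remaining NAD level is above about 45 nM, limit read from the data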;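 also: higher remaining NAD means stronger inhibition of SARM1 NADase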); conditions: SAM-TIR HEK293T lysate NADase, at 1 µM, stronger effect = higher value
# Chain of NAD(+) hydrolase SARM1 (Homo sapiens) (Q6SZW1 whole entry, looked up, the tested form may be a part): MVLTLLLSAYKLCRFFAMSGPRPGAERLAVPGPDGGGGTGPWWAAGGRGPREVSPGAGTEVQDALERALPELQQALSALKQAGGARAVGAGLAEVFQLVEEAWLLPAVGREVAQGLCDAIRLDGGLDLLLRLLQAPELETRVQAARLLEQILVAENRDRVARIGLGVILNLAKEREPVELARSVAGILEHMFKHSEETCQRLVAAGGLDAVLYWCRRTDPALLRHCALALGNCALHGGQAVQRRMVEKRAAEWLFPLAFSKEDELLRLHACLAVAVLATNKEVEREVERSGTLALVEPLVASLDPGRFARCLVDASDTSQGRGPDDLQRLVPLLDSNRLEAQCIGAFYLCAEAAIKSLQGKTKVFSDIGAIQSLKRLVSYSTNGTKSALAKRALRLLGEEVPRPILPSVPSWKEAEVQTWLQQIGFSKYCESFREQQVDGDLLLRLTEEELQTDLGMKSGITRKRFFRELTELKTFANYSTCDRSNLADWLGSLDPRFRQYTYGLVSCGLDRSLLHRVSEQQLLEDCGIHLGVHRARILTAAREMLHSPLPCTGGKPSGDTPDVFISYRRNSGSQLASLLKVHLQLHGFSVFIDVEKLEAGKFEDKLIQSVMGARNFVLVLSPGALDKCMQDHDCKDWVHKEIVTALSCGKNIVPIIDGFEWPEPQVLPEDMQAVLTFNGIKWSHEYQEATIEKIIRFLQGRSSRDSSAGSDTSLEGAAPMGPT
# [13] = target: Mitogen-activated protein kinase 7 (Homo sapiens) (UniProt Q13164); test: Gal4-ERK5 driven luciferase induction – cell-based, HTS, primary screen (AID 1508626;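 active = luciferase signal above three times the same-plate solvent-only control wells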;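 also: luciferase driven by Gal4-ERK5 fusion binding five Gal4 sites before minimal TATA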); conditions: HeLa Gal4-ERK5 transactivation, 18 h, at 5 µM, stronger effect = higher value
# Chain of Mitogen-activated protein kinase 7 (Homo sapiens) (Q13164 whole entry, looked up, the tested form may be a part): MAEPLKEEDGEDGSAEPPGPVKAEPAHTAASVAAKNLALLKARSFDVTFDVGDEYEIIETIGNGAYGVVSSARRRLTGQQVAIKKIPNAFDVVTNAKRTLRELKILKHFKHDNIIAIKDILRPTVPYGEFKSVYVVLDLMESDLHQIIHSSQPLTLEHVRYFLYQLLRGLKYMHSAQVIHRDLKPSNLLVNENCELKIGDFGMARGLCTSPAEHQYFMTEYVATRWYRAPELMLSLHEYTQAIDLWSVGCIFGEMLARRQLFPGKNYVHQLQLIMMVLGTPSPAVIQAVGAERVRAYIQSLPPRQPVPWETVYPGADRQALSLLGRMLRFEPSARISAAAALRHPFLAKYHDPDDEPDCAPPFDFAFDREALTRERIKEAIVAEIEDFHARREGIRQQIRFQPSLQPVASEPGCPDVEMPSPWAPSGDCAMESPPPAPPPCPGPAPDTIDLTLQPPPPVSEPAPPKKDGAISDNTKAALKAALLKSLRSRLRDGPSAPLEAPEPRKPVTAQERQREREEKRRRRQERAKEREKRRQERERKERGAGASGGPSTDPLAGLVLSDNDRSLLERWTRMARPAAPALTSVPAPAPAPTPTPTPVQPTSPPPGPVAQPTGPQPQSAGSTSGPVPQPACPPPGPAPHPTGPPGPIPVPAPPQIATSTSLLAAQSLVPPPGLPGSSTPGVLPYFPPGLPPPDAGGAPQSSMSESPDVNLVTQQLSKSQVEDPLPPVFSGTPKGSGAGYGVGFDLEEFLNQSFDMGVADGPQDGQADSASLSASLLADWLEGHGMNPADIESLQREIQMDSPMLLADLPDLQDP
# [14] = compounds altering circadian rhythm period length – cell-based, LOPAC library, luminescence reporter (AID 2774); conditions: circadian reporter cells, at 7 µM, actives lie on both sides;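 also: values are relative to mean of DMSO wells on each plate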
# [15] = chitosan synthesis blockers in C. neoformans – flow cytometry, Cibacron Brilliant Red staining (AID 1347148); conditions: Cryptococcus neoformans chitosan, stronger effect = lower value; at 10 µM unless noted;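 also: compound exposure lasted three days at 37 degrees C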
# [16] = stronger effect = lower value, cell number ratio, induced over uninduced
# [17] = measured here: relative caspase fold change +Dox/-Dox
# [18] = measured here: total cells with miR-34 induction, stronger effect = lower value
# [19] = measured here: total cells without miR-34 induction
# [20] = MELAS cybrid survival, CellTiter-Glo 48 h, stronger effect = higher value
# [21] = Rieske KO mouse fibroblast survival, CellTiter-Glo 72 h
compound,measurement,setting,value
Brc1c(Br)c(Br)c2n[nH]nc2c1Br,parasite load remaining,[1],65.4% (inactive)
same,viability,[1],173%
same,liver cell % of control,[2],96.1%
same,parasite % of control,[2],91.6% (inactive)
same,inhibition,[3],-6% (inactive)
same,fluorescence ratio (interference),[4],1 (inactive)
same,remaining activity,[5],108% (inactive)
same,fold change,[6]; [16],1.03 (inactive) and 1.02 (inactive)
same,fold change,[6]; [17],1.41 and 1.13
same,cell count,[6]; [18],10300 and 7940
same,cell count,[6]; [19],9970 and 7790
same,outcome,[7],inactive
same,z-score,[8],-0.92 (inactive) and -0.58 (inactive)
CCCCCCCCCCC(C)(C)C(=O)Nc1c(OC)cc(OC)cc1OC,inhibition,[3],-1% (inactive)
same,fluorescence ratio (interference),[4],1 (inactive)
same,remaining activity,[5],89.7% (inactive)
same,fold change,[6]; [16],1.03 (inactive) and 0.876 (inactive)
same,fold change,[6]; [17],2.03 and 1.56
same,cell count,[6]; [18],8990 and 6930
same,cell count,[6]; [19],8710 and 7910
same,outcome,[7],inactive
same,z-score,[8],-1.29 (inactive) and -0.7 (inactive)
CCc1ccc2c(-c3cccc(Cl)c3)nc(=O)n(CC)c2n1,inhibition,[3],-2% (inactive)
same,fluorescence ratio (interference),[4],1 (inactive)
same,remaining activity,[5],124% (inactive)
same,fold change,[6]; [16],1.11 (inactive) and 0.913 (inactive)
same,fold change,[6]; [17],1.55 and 0.664
same,cell count,[6]; [18],9380 and 8340
same,cell count,[6]; [19],8460 and 9140
same,outcome,[7],inactive
same,z-score,[8],1.02 (inactive) and -0.175 (inactive)
CN1CCc2cccc3c2[C@H]1Cc1ccc(O)c(O)c1-3,fluorescence slope change,[9],65.8% (active)
same,survival,[10],6.58 (inactive)
same,parasite load remaining,[1],7.04% (inactive) and 82% (inactive) and 31.2% (inactive)
same,viability,[1],42.7% and 84.6% and 138%
same,remaining activity,[5],113% (inactive)
same,fold change,[6]; [16],0.946 (inactive) and 0.949 (inactive) and 0.917 (inactive)
same,fold change,[6]; [17],0.839 and 1.17 and 0.734
same,cell count,[6]; [18],7920 and 7790 and 8530
same,cell count,[6]; [19],8370 and 8210 and 9300
same,z-score,[11]; [20],0.207 (inactive) and -0.194 (inactive)
same,z-score,[11]; [21],0.641 and 0.16
same,remaining NAD,[12],53 nM (active)
same,luciferase signal,[13],48 AU (inactive)
same,z-score,[8],-1.04 (inactive) and -2.25 (inactive)
O=C(O)CCC/C=C\C[C@@H]1[C@@H](/C=C/[C@@H](O)COc2cccc(Cl)c2)[C@H](O)C[C@@H]1O,survival,[10],113 (inactive)
same,remaining activity,[5],110% (inactive)
same,fold change,[6]; [16],0.943 (inactive) and 0.93 (inactive) and 0.921 (inactive)
same,fold change,[6]; [17],1.66 and 1.25 and 1.86
same,cell count,[6]; [18],5470 and 5960 and 8580
same,cell count,[6]; [19],5810 and 6400 and 9320
same,z-score,[8],-0.155 (inactive)
C/C(=C\c1ccc(C(=O)O)cc1)c1ccc2c(c1)C(C)(C)CCC2(C)C,period change,[14],0.4 h (inactive)
same,survival,[10],85.2 (inactive)
same,inhibition,[3],0% (inactive)
same,cell count,[6]; [18],6410 and 5680 and 8680
same,cell count,[6]; [19],6200 and 5870 and 8620
same,outcome,[7],inactive
same,z-score,[8],1.45 (inactive) and 1.6 (inactive)
COc1ccc(CCCOC(Cn2ccnc2)c2ccc(OC)cc2)cc1 (stereo not drawn),remaining activity,[5],113% (inactive)
same,fold change,[6]; [16],1.01 (inactive) and 1.05 (inactive)
same,fold change,[6]; [17],1.53 and 0.475 and 0.778
same,cell count,[6]; [18],1590 and 4390 and 2690
same,cell count,[6]; [19],1570 and 4170 and 2650
same,z-score,[8],-0.775 (inactive)
CC1(C)CCC(C)(C)c2cc(C(=O)Nc3ccc(C(=O)O)cc3)ccc21,survival,[10],83.8 (inactive)
same,cell count,[6]; [18],5520 and 7570
same,cell count,[6]; [19],5900 and 8080
same,z-score,[8],1.25 (inactive)
Cc1ccc2c(c1)C(=O)C1(O)CCN(c3ccccc3)C1=N2 (stereo not drawn),remaining activity,[5],119% (inactive)
same,fold change,[6]; [16],0.944 (inactive) and 1.14 (inactive) and 0.93 (inactive)
same,fold change,[6]; [17],1.39 and 0.747 and 0.79
same,cell count,[6]; [18],2140 and 6710 and 5140
same,cell count,[6]; [19],2270 and 5900 and 5530
same,z-score,[8],0.035 (inactive)
c1ccc(C(NCCNC(c2ccccc2)c2ccccc2)c2ccccc2)cc1,inhibition,[3],-4% (inactive)
same,fluorescence ratio (interference),[4],1 (inactive)
same,remaining activity,[5],112% (inactive)
same,fold change,[6]; [16],0.972 (inactive) and 0.853 (inactive)
same,fold change,[6]; [17],0.809 and 1.79
same,cell count,[6]; [18],5830 and 5710
same,cell count,[6]; [19],5990 and 6700
same,outcome,[7],inactive
same,z-score,[8],-1.29 (inactive) and -0.705 (inactive)
O=C1NC(=O)c2cc(Nc3ccccc3)c(Nc3ccccc3)cc21,inhibition,[3],0% (inactive)
same,fluorescence ratio (interference),[4],1 (inactive)
same,remaining activity,[5],123% (inactive)
same,fold change,[6]; [16],1.14 (inactive) and 0.996 (inactive)
same,fold change,[6]; [17],1.65 and 1.45
same,cell count,[6]; [18],3180 and 3240
same,cell count,[6]; [19],2790 and 3260
same,outcome,[7],inactive
same,z-score,[8],-1.08 (inactive) and -0.55 (inactive)
Nc1ncnc2n[nH]c(Nc3ccc(F)cc3)c12,parasite load remaining,[1],34.8% (inactive)
same,viability,[1],85.8%
same,inhibition,[3],-5% (inactive)
same,fluorescence ratio (interference),[4],1 (inactive)
same,remaining activity,[5],105% (inactive)
same,z-score,[11]; [20],-0.494 (inactive)
same,z-score,[11]; [21],0.733
same,z-score,[8],0.375 (inactive) and 0.16 (inactive)
CC[N+](CC)(CC)CC(=O)Nc1c(C)cccc1C,period change,[14],0.065 h (inactive)
same,inhibition,[3],-2% (inactive)
same,fluorescence ratio (interference),[4],1 (inactive)
same,remaining activity,[5],100% (inactive) and 106% (inactive)
same,fold fluorescence,[15],6.95 [at 145.6 µM] (inactive)
same,outcome,[7],inactive
same,z-score,[8],0.42 (inactive) and 1.23 (inactive) and 0.065 (inactive)
CC(C)(C=O)Cc1cc(C(C)(C)C)c(O)c(C(C)(C)C)c1,period change,[14],0.05 h (inactive)
same,inhibition,[3],0% (inactive)
same,fluorescence ratio (interference),[4],1 (inactive)
same,remaining activity,[5],125% (inactive)
same,fold change,[6]; [16],1.05 (inactive) and 0.927 (inactive)
same,fold change,[6]; [17],1.79 and 0.718
same,cell count,[6]; [18],9400 and 9850
same,cell count,[6]; [19],8980 and 10600
same,outcome,[7],inactive
same,z-score,[8],-1.33 (inactive) and -0.18 (inactive)
